Sampled rows, rich in hits. Any-hit rate of the full collection: about 19%.
ELG1 DNA repair: inhibitors of ELG1-dependent DNA repair in HEK293T cells | HEK293T ELG1-luciferase reporter, luminescence, 16 h; DNA damage induced by 5-fluorouridine | Potency, µM (top dose mostly 46.1 µM), for inactives: at the top dose activity change, negative = inhibition, hits mostly inhibitors | hit rate 2.3% among 330,000 | AID 504467; further: potency means the concentration at half of the fitted maximal effect; nearly all actives have a fitted effect of over 55% in size
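DMSO vehicle served as the neutral condition. Each well held 2,000 cells given 5-fluorouridine plus compound; after 16 hr at 37 °C/5% CO2, ONE-Glo was added and luciferase measured 30 min later.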
IL1B secr inh: inhibitors of inflammasome signaling (IL-1 beta secretion); hit rate 4.7% among 360,000; activity change, % at 57.5 µM; AID 743279; THP-1 LPS/ATP IL-1B secretion, AlphaLISA, 16 h; hits give low values; in the data active means activity change below about -50%; inconclusive means mostly about -30% to -49%
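Secreted IL-1B measured by AlphaLISA bead assay after 16 h compound exposure of THP-1 cells; compounds (final up to 57.5 uM) added 1 h before LPS (250 ng/mL) and ATP (1.25 mM) stimulation; lower signal means less secretion.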
HT1080 IDH1KD tx: toxicity to HT-1080 IDH1 knockdown cells (counter line) | HT-1080 IDH1 knockdown viability, ATP luminescence, 48 h | hit rate 2% among 360,000 | Potency, µM (titrated, usually from 46.1 µM), without a hit: top-dose activity, negative = toxicity, usual class: cytotoxic;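 further: potency means the concentration at half of the fitted maximal effect; 0% = DMSO wells and -100% = cell-free medium wells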
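Knockdown cells (IDH1KD HT-1080) received compounds 2 h after plating at 750 cells/well and were kept 48 h at 37 °C in 5% FBS RPMI. A CellTiter-Glo luminescence read gave % activity for curve fitting.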
DT40 TDP1 no CPT: qHTS for Inhibitors of human tyrosyl-DNA phosphodiesterase 1 (TDP1): qHTS in cells in absence of CPT; DT40 Tdp1-/- hTDP1 cells, no CPT, ATP luminescence, 48 h; Potency, µM (top dose mostly 46.2 µM), without a hit: at the highest dose activity change, negative = growth inhibition, most hits filed as inhibitors; hit rate 15% among 420,000; AID 686978, 2013; further: potency means the concentration at half of the fitted maximal effect; nearly all actives have a fitted effect of over 55% in size
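Growth of hTDP1-complemented DT40 Tdp1-knockout cells is measured by ATP luminescence after at least 48 hr compound exposure at 37 °C, with DMSO substituting for the 20 nM CPT used in the parallel screen.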
DT40 TDP1 CPT: growth inhibition of DT40 Tdp1-/-;hTDP1 cells with camptothecin (screen for TDP1 inhibitors). chicken DT40 Tdp1-/-;hTDP1 cells + 20 nM CPT, ATP luminescence, 48 h. Potency, µM (titrated, usually from 46.2 µM), for the others: at the highest dose activity change, negative = growth inhibition, usual class: inhibitors. hit rate 12% among 420,000. AID 686979; further: potency means the concentration at half of the fitted maximal effect; nearly all actives have a fitted effect of over 55% in size
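Cell growth measured by CellTiter-Glo luminescence after a minimum 48 h, 37 C compound exposure with 20 nM CPT in Tdp1-knockout DT40 cells stably expressing hTDP1, seeded 400/well; qHTS titration format.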
HT1080-NT tox: kills 2HG-producing HT-1080-NT fibrosarcoma cells; HT-1080-NT fibrosarcoma viability, CellTiter-Glo ATP luminescence, 48 h; Potency, µM (top dose mostly 46.1 µM), for inactives: at the highest dose activity, negative = less viability, hits mostly cytotoxic; hit rate 1.6% among 360,000;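 further: NT is the 2HG producing partner of a matched IDH1 knockdown line; potency means the concentration at half of the fitted maximal effect; 0% = DMSO-treated cells and -100% = media-only wells without cells; nearly all actives have a fitted effect of over 55% in size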
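750 cells/well, RPMI + 5% FBS; 2 h settle, compound pin-transfer, 48 h at 37 degrees C. CellTiter-Glo 10 min RT, luminescence. Normalized to DMSO and media-only wells.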
* marks the source's active call; other numbers are inactive results. Unless noted, the call rests on the fitted dose curve; in most records, active means well fitted curve in the direction sought with a large enough effect; inconclusive means small, poorly fitted or top-dose-only effect, or another doubt; inactive means no such curve, though single readings can be large; an effect the other way counts as inactive or inconclusive. Unless noted, on the % scale 0 is the no-effect control and ±100 the full control effect.

For COc1ccc(/C=C/C(=O)c2ccccc2O)cc1CN1CCOCC1 the results were ELG1 DNA repair inconclusive, IL1B secr inh -6, HT1080 IDH1KD tx inconclusive, DT40 TDP1 no CPT inconclusive, DT40 TDP1 CPT 16µM* and HT1080-NT tox inconclusive.
CC(=O)c1nn(-c2cccc(Br)c2)cc1C(=O)c1ccc(C)cc1 was read as ELG1 DNA repair 13%, IL1B secr inh 11, HT1080 IDH1KD tx -21%, DT40 TDP1 no CPT -1%, DT40 TDP1 CPT inconclusive and HT1080-NT tox -8%.
`COc1ccc(N2CCN(C(=O)c3ccc4nc(N5CCCCC5)sc4c3)CC2)cc1` gave ELG1 DNA repair inconclusive, IL1B secr inh 7, HT1080 IDH1KD tx 6%, DT40 TDP1 no CPT -20%, DT40 TDP1 CPT inconclusive and HT1080-NT tox 0%.
`COc1ncc2ncc(=O)n(C3CC3)c2n1` gave DT40 TDP1 no CPT inconclusive and DT40 TDP1 CPT -18%.
For CC(C)c1ccc(CNCc2ccccc2)cc1 the results were ELG1 DNA repair 22%, IL1B secr inh -51*, HT1080 IDH1KD tx -1%, DT40 TDP1 no CPT -27%, DT40 TDP1 CPT -26% and HT1080-NT tox 2%.
COc1c(NC=O)c2c(c([N+](=O)[O-])c1OC)C(=O)OC2 was read as IL1B secr inh 9, HT1080 IDH1KD tx -4%, DT40 TDP1 no CPT -11%, DT40 TDP1 CPT -13% and HT1080-NT tox -8%.
For Cc1c(C(=O)Nc2cccc(-c3nc4ccccc4s3)c2)oc2ccc(F)cc12 the results were DT40 TDP1 no CPT 15µM* and DT40 TDP1 CPT inconclusive.
For CCOC(=O)c1c(NC(C)=O)c2c3c(sc2n1Cc1ccc(Cl)cc1)CCCC3 the results were DT40 TDP1 no CPT 15µM* and DT40 TDP1 CPT inconclusive.
For NC(=O)CC(NC(=O)c1ccccc1)c1ccc(NCc2ccc(F)cc2)c([N+](=O)[O-])c1 (stereo unspecified) the results were ELG1 DNA repair -5%, IL1B secr inh inconclusive, HT1080 IDH1KD tx -1%, DT40 TDP1 no CPT inconclusive, DT40 TDP1 CPT 18µM* and HT1080-NT tox -4%.
`CCCCNC(=O)C[C@@H]1C[C@@]2(C(=O)OC)CCCCC=C2N(Cc2ccc(Cl)cc2Cl)C1=O` gave IL1B secr inh -5, HT1080 IDH1KD tx -19%, DT40 TDP1 no CPT 16µM*, DT40 TDP1 CPT inconclusive and HT1080-NT tox inconclusive.
S=C(Nc1ccccc1)N1CCC(Cc2ccccc2)CC1 was read as ELG1 DNA repair -16%, IL1B secr inh -69*, HT1080 IDH1KD tx inconclusive, DT40 TDP1 no CPT 3.7µM*, DT40 TDP1 CPT 4.1µM* and HT1080-NT tox inconclusive.
For Cc1cccc(C)c1N=Nc1c(C)cc(O)cc1C the results were ELG1 DNA repair 30%, IL1B secr inh -89*, HT1080 IDH1KD tx 21µM*, DT40 TDP1 no CPT -26%, DT40 TDP1 CPT 13% and HT1080-NT tox inconclusive.
`COc1ccccc1CNC(=O)CCc1c(C)nc2cc(-c3ccc(Cl)cc3)nn2c1C` gave DT40 TDP1 no CPT -17% and DT40 TDP1 CPT -24%.
